Reference: the supplement of paper PMC7261846
Structures can show the parent of a compound that is named as a salt. ± gives the uncertainty stated by the source.

test system: Candida albicans SNY425 biofilm; assay: biofilm OD600 with compound plus antifungal (OD600 (absorbance)); higher = more biofilm remaining; conditions: assay detail: disruption of 24-h mature biofilm (compound + antifungal for a second 24 h)

Point of comparison: `CC(C)CN(C[C@@H](O)[C@H](Cc1ccccc1)NC(=O)O[C@H]1CCOC1)S(=O)(=O)c1ccc(N)cc1` [amprenavir] + CC[C@H](C)C[C@H](C)CCCCCCCCC(=O)N[C@H]1C[C@@H](O)[C@@H](NCCN)NC(=O)[C@@H]2[C@@H](O)CCN2C(=O)[C@H]([C@H](O)CCN)NC(=O)[C@H]([C@H](O)[C@@H](O)c2ccc(O)cc2)NC(=O)[C@@H]2C[C@@H](O)CN2C(=O)[C@H]([C@@H](C)O)NC1=O [caspofungin] (first compound 12.5 µM), “biofilm OD600” value 0.271 ± 0.014. Against it:
- CC(C)C[C@H](NP(=O)(O)O[C@@H]1O[C@@H](C)[C@H](O)[C@@H](O)[C@H]1O)C(=O)N[C@@H](Cc1c[nH]c2ccccc12)C(=O)O [Phosphoramidon] + OC(Cn1cncn1)(Cn1cncn1)c1ccc(F)cc1F [fluconazole] (first compound 12.5 µM) — within error, 0.255 ± 0.0097
- CC(C)(C)NC(=O)[C@@H]1CN(Cc2cccnc2)CCN1C[C@@H](O)C[C@@H](Cc1ccccc1)C(=O)N[C@H]1c2ccccc2C[C@H]1O [indinavir] + C[C@@H]1[C@H](O)[C@@H](C)/C=C/C=C/C=C/C=C/C=C/C=C/C=C/[C@H](O[C@@H]2O[C@H](C)[C@@H](O)[C@H](N)[C@@H]2O)C[C@@H]2O[C@](O)(C[C@@H](O)C[C@@H](O)[C@H](O)CC[C@@H](O)C[C@@H](O)CC(=O)O[C@H]1C)C[C@H](O)[C@H]2C(=O)O [amphotericin B] (first compound 12.5 µM) — within error, 0.283 ± 0.0099
- CO[C@@H]1[C@H](OC(=O)/C=C/C=C/C=C/C=C/C(=O)O)CC[C@]2(CO2)[C@H]1[C@@]1(C)O[C@@H]1CC=C(C)C [Fumagillin] + OC(Cn1cncn1)(Cn1cncn1)c1ccc(F)cc1F [fluconazole] (first compound 12.5 µM) — within error, 0.246 ± 0.013
- CNC(=O)[C@H](Cc1c[nH]c2ccccc12)NC(=O)[C@@H](CC(=O)NO)CC(C)C + CC[C@H](C)C[C@H](C)CCCCCCCCC(=O)N[C@H]1C[C@@H](O)[C@@H](NCCN)NC(=O)[C@@H]2[C@@H](O)CCN2C(=O)[C@H]([C@H](O)CCN)NC(=O)[C@H]([C@H](O)[C@@H](O)c2ccc(O)cc2)NC(=O)[C@@H]2C[C@@H](O)CN2C(=O)[C@H]([C@@H](C)O)NC1=O [caspofungin] (first compound 12.5 µM) — within error, 0.278 ± 0.01
- C[C@]1(Cn2ccnn2)[C@H](C(=O)O)N2C(=O)C[C@H]2S1(=O)=O [Tazobactam] + OC(Cn1cncn1)(Cn1cncn1)c1ccc(F)cc1F [fluconazole] (first compound 12.5 µM) — within error, 0.283 ± 0.011
- O=C(O[C@@H]1Cc2c(O)cc(O)cc2O[C@@H]1c1cc(O)c(O)c(O)c1)c1cc(O)c(O)c(O)c1 [Epigallocatechin gallate] + OC(Cn1cncn1)(Cn1cncn1)c1ccc(F)cc1F [fluconazole] (first compound 12.5 µM) — within error, 0.262 ± 0.011
- CC[C@H](C)[C@H](N)C(=O)N1CCSC1 [P32/98 hemifumarate salt] + C[C@@H]1[C@H](O)[C@@H](C)/C=C/C=C/C=C/C=C/C=C/C=C/C=C/[C@H](O[C@@H]2O[C@H](C)[C@@H](O)[C@H](N)[C@@H]2O)C[C@@H]2O[C@](O)(C[C@@H](O)C[C@@H](O)[C@H](O)CC[C@@H](O)C[C@@H](O)CC(=O)O[C@H]1C)C[C@H](O)[C@H]2C(=O)O [amphotericin B] (first compound 12.5 µM) — within error, 0.259 ± 0.014
- CC(C)CC(=O)N[C@H](C(=O)N[C@H](C(=O)N[C@@H](CC(C)C)[C@@H](O)CC(=O)N[C@@H](C)C(=O)N[C@@H](CC(C)C)[C@@H](O)CC(=O)O)C(C)C)C(C)C [Pepstatin A] + C[C@@H]1[C@H](O)[C@@H](C)/C=C/C=C/C=C/C=C/C=C/C=C/C=C/[C@H](O[C@@H]2O[C@H](C)[C@@H](O)[C@H](N)[C@@H]2O)C[C@@H]2O[C@](O)(C[C@@H](O)C[C@@H](O)[C@H](O)CC[C@@H](O)C[C@@H](O)CC(=O)O[C@H]1C)C[C@H](O)[C@H]2C(=O)O [amphotericin B] (first compound 12.5 µM) — within error, 0.272 ± 0.0097
- CC(C)C[C@H](NC(=O)N[C@H](C(=O)N[C@@H](CCC(N)=O)C(=O)N[C@@H](C)C=O)[C@@H]1CCNC(=N)N1)C(=O)O [Elastatinal] + OC(Cn1cncn1)(Cn1cncn1)c1ccc(F)cc1F [fluconazole] (first compound 12.5 µM) — lower, 0.249 ± 0.0066
- CCCCC[C@H](CC(=O)NO)C(=O)N[C@H](C(=O)N1CCC[C@H]1CO)C(C)C [Actinonin] + CC[C@H](C)C[C@H](C)CCCCCCCCC(=O)N[C@H]1C[C@@H](O)[C@@H](NCCN)NC(=O)[C@@H]2[C@@H](O)CCN2C(=O)[C@H]([C@H](O)CCN)NC(=O)[C@H]([C@H](O)[C@@H](O)c2ccc(O)cc2)NC(=O)[C@@H]2C[C@@H](O)CN2C(=O)[C@H]([C@@H](C)O)NC1=O [caspofungin] (first compound 12.5 µM) — within error, 0.263 ± 0.021
- Nc1ccc(CC(CC(=O)O)C(=O)O)cc1 [4-Amino-D, L-benzylsuccinic acid] + CC[C@H](C)C[C@H](C)CCCCCCCCC(=O)N[C@H]1C[C@@H](O)[C@@H](NCCN)NC(=O)[C@@H]2[C@@H](O)CCN2C(=O)[C@H]([C@H](O)CCN)NC(=O)[C@H]([C@H](O)[C@@H](O)c2ccc(O)cc2)NC(=O)[C@@H]2C[C@@H](O)CN2C(=O)[C@H]([C@@H](C)O)NC1=O [caspofungin] (first compound 12.5 µM) — within error, 0.295 ± 0.016
- CCOC(=O)c1ccc(OC(=O)CCCCCNC(=N)N)cc1 [Gabexate mesylate] + C[C@@H]1[C@H](O)[C@@H](C)/C=C/C=C/C=C/C=C/C=C/C=C/C=C/[C@H](O[C@@H]2O[C@H](C)[C@@H](O)[C@H](N)[C@@H]2O)C[C@@H]2O[C@](O)(C[C@@H](O)C[C@@H](O)[C@H](O)CC[C@@H](O)C[C@@H](O)CC(=O)O[C@H]1C)C[C@H](O)[C@H]2C(=O)O [amphotericin B] (first compound 12.5 µM) — within error, 0.281 ± 0.012
- C[C@H](NC(=O)[C@@H]1CCCN1C(=O)[C@@H]1CCCN1C(=O)[C@@H](O)[C@H](N)Cc1ccccc1)C(N)=O [Apstatin] + OC(Cn1cncn1)(Cn1cncn1)c1ccc(F)cc1F [fluconazole] (first compound 12.5 µM) — within error, 0.287 ± 0.01
- C[C@H](CS)C(=O)N1CCC[C@H]1C(=O)O [Captopril] + OC(Cn1cncn1)(Cn1cncn1)c1ccc(F)cc1F [fluconazole] (first compound 12.5 µM) — within error, 0.281 ± 0.0069
- CC1(C)C[C@@H]1C(=O)N/C(=C\CCCCSC[C@H](N)C(=O)O)C(=O)O [Cilastatin] + CC[C@H](C)C[C@H](C)CCCCCCCCC(=O)N[C@H]1C[C@@H](O)[C@@H](NCCN)NC(=O)[C@@H]2[C@@H](O)CCN2C(=O)[C@H]([C@H](O)CCN)NC(=O)[C@H]([C@H](O)[C@@H](O)c2ccc(O)cc2)NC(=O)[C@@H]2C[C@@H](O)CN2C(=O)[C@H]([C@@H](C)O)NC1=O [caspofungin] (first compound 12.5 µM) — within error, 0.283 ± 0.0048
- CCOC(=O)[C@H](CCc1ccccc1)N[C@@H](C)C(=O)N1CCC[C@H]1C(=O)O [Enalapril] + C[C@@H]1[C@H](O)[C@@H](C)/C=C/C=C/C=C/C=C/C=C/C=C/C=C/[C@H](O[C@@H]2O[C@H](C)[C@@H](O)[C@H](N)[C@@H]2O)C[C@@H]2O[C@](O)(C[C@@H](O)C[C@@H](O)[C@H](O)CC[C@@H](O)C[C@@H](O)CC(=O)O[C@H]1C)C[C@H](O)[C@H]2C(=O)O [amphotericin B] (first compound 12.5 µM) — within error, 0.279 ± 0.0057
- CC(C)(C)NC(=O)[C@@H]1CN(Cc2cccnc2)CCN1C[C@@H](O)C[C@@H](Cc1ccccc1)C(=O)N[C@H]1c2ccccc2C[C@H]1O [indinavir] + OC(Cn1cncn1)(Cn1cncn1)c1ccc(F)cc1F [fluconazole] (first compound 12.5 µM) — within error, 0.273 ± 0.013
- O=c1oc(Cl)c(Cl)c2ccccc12 [3,4-Dichloroisocoumarin] + OC(Cn1cncn1)(Cn1cncn1)c1ccc(F)cc1F [fluconazole] (first compound 12.5 µM) — lower, 0.237 ± 0.011
- NCC1CCC(C(=O)N[C@@H](Cc2ccccc2)C(=O)Nc2ccc(CC(=O)O)cc2)CC1 (some centres not stated) + OC(Cn1cncn1)(Cn1cncn1)c1ccc(F)cc1F [fluconazole] (first compound 12.5 µM) — within error, 0.251 ± 0.0096
- CSCCC(C=O)NC(=O)C(CC(C)C)NC(=O)[C@H](CC(C)C)NC(C)=O (some centres not stated) [Calpain Inhibitor II (ALLM)] + OC(Cn1cncn1)(Cn1cncn1)c1ccc(F)cc1F [fluconazole] (first compound 12.5 µM) — lower, 0.239 ± 0.0058
- CC1CNc2c(cccc2S(=O)(=O)N[C@@H](CCCNC(=N)N)C(=O)N2CC[C@@H](C)C[C@@H]2C(=O)O)C1 (some centres not stated) [Argatroban] + C[C@@H]1[C@H](O)[C@@H](C)/C=C/C=C/C=C/C=C/C=C/C=C/C=C/[C@H](O[C@@H]2O[C@H](C)[C@@H](O)[C@H](N)[C@@H]2O)C[C@@H]2O[C@](O)(C[C@@H](O)C[C@@H](O)[C@H](O)CC[C@@H](O)C[C@@H](O)CC(=O)O[C@H]1C)C[C@H](O)[C@H]2C(=O)O [amphotericin B] (first compound 12.5 µM) — within error, 0.3 ± 0.018
